FBW7 act: human FBW7 E3 ligase activation, primary screen | AlphaScreen FBW7–phospho-cyclin E peptide binding, activator screen | Q969H0 | hit rate 0.13% among 650,000 | AID 1259310 | normalized activity (activation), % at 26.1 µM; in the data active means normalized activity above about 1.9%;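 further: purified mutant Fbw7 with reduced substrate affinity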
TEAD-YAP inh: TEAD-YAP interaction inhibition | inhibition, % at 9.12 µM | hit rate 1.4% among 640,000 | HEK-TIYL cells, TEAD-Gal4/YAP UAS-luciferase luminescence | AID 1259422; in the data active means inhibition above about 32%
MITF inh: inhibitors of human MITF | O75030 | AlphaScreen MITF homodimerization, bead proximity signal | inhibition, % at 2.6 µM | hit rate 0.91% among 650,000; in the data active means inhibition above about 50%
Target sequence (O75030 whole entry, looked up): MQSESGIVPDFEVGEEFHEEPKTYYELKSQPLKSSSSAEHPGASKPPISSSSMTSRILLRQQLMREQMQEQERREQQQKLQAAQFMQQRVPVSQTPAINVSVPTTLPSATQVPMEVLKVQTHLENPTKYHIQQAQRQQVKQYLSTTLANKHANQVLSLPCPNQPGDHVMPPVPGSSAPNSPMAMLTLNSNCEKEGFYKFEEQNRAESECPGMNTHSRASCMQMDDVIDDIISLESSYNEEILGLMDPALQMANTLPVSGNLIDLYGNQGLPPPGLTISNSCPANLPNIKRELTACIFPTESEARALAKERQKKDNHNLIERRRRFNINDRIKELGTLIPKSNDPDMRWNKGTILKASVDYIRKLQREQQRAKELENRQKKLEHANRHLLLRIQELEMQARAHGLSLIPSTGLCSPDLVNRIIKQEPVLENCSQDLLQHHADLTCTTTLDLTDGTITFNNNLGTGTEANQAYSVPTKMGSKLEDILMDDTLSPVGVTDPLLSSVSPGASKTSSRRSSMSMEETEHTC
GPR151 ag: activators of human GPR151; Q8TDV0; PathHunter beta-arrestin GPR151 cells, luminescence; activation, % at 11.2 µM; hit rate 1% among 650,000; in the data active means activation above about 4.9%
Hits are given with their value; 0 = inactive. Compounds with a hit are over-represented: about 3.5% of the library has one in this group of screens.

SMILES | FBW7 act | TEAD-YAP inh | MITF inh | GPR151 ag
O=C(Cn1cnc2sc(-c3ccccc3)cc2c1=O)Nc1ccc(F)cc1 | 0 | 0 | 0 | 0
O=C(CSc1nnc(-c2ccccc2O)n1-c1ccccc1)Nc1nccs1 | 0 | 54 | 0 | 0
Cc1ccc([N+](=O)[O-])cc1NC(=O)c1c(-c2c(Cl)cccc2Cl)noc1C | 0 | 0 | 0 | 0
COc1cc(NC(=O)c2cccc(-c3cccc(N)c3)n2)cc(OC)c1OC | 0 | 34 | 0 | 0
Cc1c(Cc2ccccc2)c(N2CCN(Cc3ccccc3)CC2)n2c(nc3ccccc32)c1C#N | 2.0 | 0 | 0 | 0
COC(=O)c1c(N)sc(C(=O)Nc2cccc(Cl)c2C)c1C | 0 | 69 | 0 | 0
CCOC(=O)c1ccccc1NC(=O)c1sc(N)c(C(=O)OCC)c1C | 0 | 54.3 | 0 | 0
O=C1N=C(N2CCOCC2)S/C1=C\c1ccc(C(=O)O)cc1 | 0 | 0 | 0 | 0
Cc1cccc(-n2ncc3c(Nc4ccc(C)cc4C)ncnc32)c1 | 0 | 0 | 0 | 0
O=C(c1ccco1)N1CCN(Cc2ccc(Br)cc2)CC1 | 0 | 0 | 0 | 0
CN(C)c1ccc(/C=N/NC(=O)c2cccc(O)c2)cc1 | 0 | 60 | 0 | 0
COc1ccccc1C(=O)Nc1nnc(-c2ccc(F)cc2)o1 | 0 | 0 | 0 | 0
COc1ccc(S(=O)(=O)N2CCN=C2SCc2ccc([N+](=O)[O-])cc2)cc1 | 0 | 0 | 0 | 0
Cc1sc(NC(=O)CN(C(=O)c2ccccc2)C2CCCCC2)c(C(N)=O)c1C | 0 | 36 | 0 | 0
Fc1ccc(CNc2ccnc3c(-c4cccs4)cnn23)cc1 | 0 | 0 | 0 | 0
C[C@H](NS(=O)(=O)c1ccccc1F)C(=O)OCc1cc(=O)oc2cc3c(cc12)CCC3 | 0 | 0 | 0 | 0
O=C(NCc1ccc2c(c1)OCO2)c1cc(-c2ccccc2Cl)nc2ccccc12 | 0 | 0 | 0 | 0
Cc1cc(C)c2oc(=O)cc(CN3CCN(c4ccc(F)cc4)CC3)c2c1 | 0 | 0 | 0 | 0
O=C(O)CSc1nc(-c2ccccc2)cc(C(F)F)n1 | 0 | 0 | 0 | 0
CC(=O)NS(=O)(=O)c1ccc(NC(=O)COc2ccc(C)cc2)cc1 | 0 | 0 | 0 | 0
O=C(NCCc1ccccc1)c1ccc(OC2CCN(C(=O)c3ccoc3)CC2)cc1 | 0 | 52.7 | 0 | 0
COC(=O)c1ccc(N2CCOCC2)c(NS(=O)(=O)c2ccc(OC)cc2)c1 | 0 | 58 | 0 | 0
COc1cc(/C=C(/C#N)C(=O)Nc2ccc(O)cc2)cc(Br)c1O | 0 | 43.4 | 0 | 0
Cc1cc2ncn(C(=O)c3c(-c4c(Cl)cccc4Cl)noc3C)c2cc1C | 2.4 | 0 | 0 | 0
COc1cc(OC)c(OC)cc1/C=N\NC(=O)c1cc(O)c(O)c(O)c1 | 0 | 0 | 66 | 0
SMILES | FBW7 act | TEAD-YAP inh | MITF inh | GPR151 ag
Cc1cccc(C)c1NC(=O)CSc1nc2ccc(NC(=O)/C=C/c3ccccc3)cc2s1 | 0 | 0 | 0 | 0
O=C(COC(=O)c1ccccc1[N+](=O)[O-])c1ccccc1Cl | 0 | 34 | 0 | 0
COc1cc(NS(=O)(=O)c2ccc(OC)c(C)c2C)c(OC)cc1Cl | 0 | 54 | 0 | 0
CN(C)c1ccc(/C=C(\NC(=O)c2ccccc2F)C(=O)Nc2ccc(F)c(Cl)c2)cc1 | 0 | 0 | 60.5 | 0
CCN(CC)c1ccc(C2C3=C(CCCC3=O)Nc3nc(SC)[nH]c(=O)c32)cc1 (stereo unspecified) | 0 | 0 | 0 | 0
C/C(CC(C)C)=N/Nc1ccccc1[N+](=O)[O-] | 0 | 0 | 0 | 0
CC(C)[C@@H](CO)Nc1ccc2ncc(-c3ccco3)n2n1 | 0 | 52.8 | 0 | 0
COCCNC(=O)c1cnc(N2CCN(c3ccccc3OC)CC2)c2ccccc12 | 0 | 0 | 0 | 0
c1cc(-n2cnc(N3CCOCC3)n2)ccc1Nc1cc2cc(-c3cn[nH]c3)ccc2cn1 | 0 | 91.8 | 0 | 0
Cc1c(N2C(=O)CS/C2=N\N=C2/C(=O)Nc3ccccc32)c(=O)n(-c2ccccc2)n1C | 0 | 0 | 0 | 0
COc1nc(Nc2c(C)cccc2C)nc(OC)n1 | 0 | 0 | 0 | 0
NC(=O)c1sc2nc3c(c(-c4cccs4)c2c1N)CCC3 | 0 | 44 | 0 | 0
COc1ccc(C(=O)COc2cccc3c(=O)n(C)ccc23)cc1 | 0 | 48.4 | 0 | 0
O=C(NC1CCCCCC1)c1cccc2[nH]ncc12 | 0 | 84 | 0 | 0
c1cnc(Nc2nc(Nc3ccc4c(c3)OCO4)c3ncn(-c4ccsc4)c3n2)cn1 | 0 | 0 | 0 | 0
CCN(CC)CCn1c2ccccc2c2cnc(N)c(C#N)c21 | 0 | 81.1 | 0 | 0
CCOc1ccc(NC(=O)CCCCCn2c(=O)[nH]c3ccsc3c2=O)cc1 | 0 | 0 | 0 | 0
COc1cccc(/C=c2/sc3nc4ccccc4n3c2=O)c1 | 0 | 49.6 | 0 | 0
Nc1cccc(-c2cnn3c(N4CCN(c5ccccn5)CC4)ccnc23)c1 | 0 | 0 | 0 | 0
CCOc1ccc(NC2CC(=O)N(CCOC)C2=O)cc1 (stereo unspecified) | 0 | 0 | 0 | 0
CCOc1ccc(NC(=O)C(CC(=O)O)C2CCCO2)cc1 (stereo unspecified) | 0 | 0 | 0 | 0
CCC(=O)Nc1cc(CNC(=O)Cc2ccc3c(c2)OCO3)cc(C(=O)OC)c1 | 0 | 0 | 0 | 0
COc1ccc(-c2cc(=O)oc3c(OC)c(OC)ccc23)cc1 | 0 | 56 | 0 | 0
CCN(CC)c1ccc(/C=N/NC(=O)c2cccnc2)c(O)c1 | 0 | 70 | 0 | 0
c1ccc(-c2cnc(SCCN3CCOCC3)n2CC2CCCO2)cc1 (stereo unspecified) | 0 | 0 | 57 | 0
SMILES | FBW7 act | TEAD-YAP inh | MITF inh | GPR151 ag
Cc1ccccc1C(=O)O/N=C(\N)c1ccccn1 | 0 | 49 | 0 | 0
c1ccc2c(c1)CCN(c1nc3cc4c(cc3s1)OCCO4)C2 | 0 | 88.7 | 0 | 0
COC(=O)c1c(C(=O)c2ccc(F)cc2)[nH]c2ccccc12 | 0 | 50.2 | 0 | 0
CC(C)OCc1cc(CN2CCOCC2)c(O)c2ncccc12 | 0 | 0 | 94 | 0
COc1ccc(CC(=O)Nc2c3c(nn2C(C)(C)C)CSC3)cc1 | 0 | 0 | 0 | 0
COc1ccc(N(/C=C2\Sc3ccccc3C2=O)C(=O)c2ccc(C)cc2)cc1 | 0 | 41 | 0 | 0
CC(C)CC(C(=O)Nc1cccc(S(N)(=O)=O)c1)N1C(=O)c2ccccc2C1=O (stereo unspecified) | 0 | 0 | 0 | 0
Cc1ccc(S(=O)(=O)Nc2c[nH]c(=O)[nH]c2=O)cc1 | 0 | 0 | 0 | 0
